Experimental data: PubChem BioAssay
Records with an inconclusive call do not appear. Active and inactive are the calls of the source.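 The calls were made as follows, unless noted: active = viability loss from added drug above about 55%, and viability with drug at most 40%, in both replicates (limit read from the data, passing the limit was not always enough); inconclusive = both conditions met in only one replicate; inactive = neither replicate meets both conditions.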

Columns and labels:
[1] = HUVEC growth inhibition – cell-based, human, primary screen (AID 575;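 active = viability at or below 30% in both replicate assays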;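 also: 100% = median of untreated cell wells with 0.1% DMSO on each plate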); details: HUVEC proliferation, CellTiter-Glo luminescence, 72 h; at 10 µM; stronger effect = lower value
[2] = reversal of MRP1-mediated doxorubicin resistance, pilot screen, H69AR cells, doxorubicin co-treatment (AID 601); details: CellTiter-Glo, 72 h, at 10 µM; for differential viability (reversal): stronger effect = higher value
[3] = 384-well plate pilot, post-Golgi transport modulator project, inhibition of yeast transport mutant growth (AID 636; in the data active = inhibition above about 31%); details: absorbance 615 nm, about 18 h, stronger effect = higher value
[4] = growth suppression of yeast trafficking mutant, preliminary HTS, modulators of trafficking downstream of Golgi apparatus project, 1536-format plate, OD 615 nm (AID 637; in the data active = inhibition above about 30%); details: yeast transport mutant growth, absorbance 615 nm, 18 h; stronger effect = higher value
[5] = growth inhibitors of H69AR lung tumor, primary screen, human, duplicate replicates (AID 580;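 active = viability at or under a set limit in both replicates, limit being median viability minus 3 SD, cut at about 48% in these data, passing the limit was not always enough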;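 also: 100% = mean luminescence of untreated wells and 0% = no signal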); details: H69AR lung tumor cells viability, ATP luminescence, 72 h; at 10 µM; stronger effect = lower value
[6] = OD615 S. cerevisiae growth inhibition, permissive medium, pilot counter-assay, permissive growth control for S. cerevisiae lifespan shortening project (AID 705;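 active = growth inhibition above 25% in both replicates, a cutoff set 3 SD above the mean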); details: OD615, 24 h, at 10 µM, stronger effect = higher value
[7] = Restrictive medium S. cerevisiae growth inhibition, OD615, pilot screen of yeast lifespan reduction project, restrictive growth control (AID 706;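 active = growth inhibition above a set limit, 3 SD over mean compound inhibition, in both replicates, cut at about 43% in these data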;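 also: modified DeaD lifespan yeast strain shifted to restrictive glucose medium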); details: OD615, 48 h, at 10 µM, stronger effect = higher value
[8] = viability gain of MRP-1-high H69AR cells under doxorubicin, pilot screen, MRP-1 activator project, CellTiter-Glo, duplicate (AID 807;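 active = viability increase at or above a cutoff of the median across tested compounds plus 3 SD, cut at about 8.5% in these data, passing the limit was not always enough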;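 also: compound pretreatment 18-22 h then 72 h combined with doxorubicin; 0% = doxorubicin alone and 100% = vehicle without doxorubicin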); details: H69AR viability with doxorubicin, CellTiter-Glo luminescence; at 10 µM; stronger effect = higher value
[9] = growth suppression of beta-catenin knockout HCT116, pilot screen, human colon tumor cells (AID 823;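 active = cell viability at or below a set limit in both duplicate runs, the limit being the all-compound median minus 4 SD, cut at about 23% in these data, passing the limit was not always enough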;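 also: 0% = wells killed by 20 µM Hyamine and 100% = untreated DMSO cell wells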); details: CellTiter-Glo, 60 h, at 10 µM, stronger effect = lower value
[10] = growth suppression of PTEN-deleted HCT116, pilot screen, cell-based, HCT116 clonal line, CellTiter-Glo (AID 824;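 active = viability at or below 27.92% in each of two runs, the all-compound median minus 4 SD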;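 also: 0% = 20 µM Hyamine control and 100% = vehicle cell control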); details: 60 h, at 10 µM, stronger effect = lower value
[11] = inhibitors of the yeast RAM network, pilot screen, dse1pr::URA3 reporter, 5-FOA selection (AID 869;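 active = inhibition over a set limit, the all-compound mean plus 3 SD, in both replicate runs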;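 also: 0% = DMSO wells with no growth and 100% = 10 µM 1-NA-PP1 with full growth; RAM network block rescues cells from 5-FOA so hits raise OD615 growth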); details: S. cerevisiae dse1pr::URA3 5-FOA growth, OD615, 2 d; at 10 µM; stronger effect = higher value; strain carries analog-sensitive mutant Cbk1 kinase
[12] = H69AR cells + 2 uM doxorubicin, measured here: viability with 2 uM doxorubicin, stronger effect = lower value
[13] = H69AR cells, compound alone cytotoxicity

Structure (SMILES): NC(=O)SCC(=O)Nc1cccc(Cl)c1
- viability [1]: 58.4% (inactive)
- differential viability (reversal) ([2]; H69AR cells + 2 uM doxorubicin): 9.55% (inactive)
- viability [2, 12]: 56.8%
- viability [2, 13]: 66.4%
- inhibition [3]: -5.19% (inactive)
- inhibition [4]: 2.06% (inactive)

Structure (SMILES): N#CC(C(=O)NCCc1ccccc1)c1nc2ccccc2nc1N1CCOCC1 (stereo not drawn)
- viability [1]: 82.7% (inactive)
- differential viability (reversal) ([2]; H69AR cells + 2 uM doxorubicin): -3.4% (inactive)
- viability [2, 12]: 62.6%
- viability [2, 13]: 59.2%
- inhibition [3]: -0.53% (inactive)
- inhibition [4]: -5.71% (inactive)

Structure (SMILES): CCn1c(=N)n(CC(O)COc2cccc(C)c2)c2ccccc21 (stereo not drawn)
- viability [5]: 69.9% (inactive)
- differential viability (reversal) ([2]; H69AR cells + 2 uM doxorubicin): -2.36% (inactive)
- viability [2, 12]: 72.3%
- viability [2, 13]: 69.9%
- inhibition [3]: 3.55% (inactive)
- inhibition [4]: -5.08% (inactive)

Structure (SMILES): CSc1ccc2c(c1)N(CCC1CCCCN1C)c1ccccc1S2 (stereo not drawn)
- viability [1]: 2.44% (active)
- differential viability (reversal) ([2]; H69AR cells + 2 uM doxorubicin): 0.67% (inactive)
- viability [2, 12]: 1.26%
- viability [2, 13]: 1.93%

Structure (SMILES): CC(=O)Oc1cccc(/C=c2\sc3nc(-c4ccco4)nn3c2=O)c1
- viability [1]: 56.6% (inactive)
- differential viability (reversal) ([2]; H69AR cells + 2 uM doxorubicin): -3.61% (inactive)
- viability [2, 12]: 55.8%
- viability [2, 13]: 52.2%
- inhibition [3]: -0.91% (inactive)
- inhibition [4]: 1.27% (inactive)

Structure (SMILES): CC[C@H]1CN2CCc3cc(OC)c(OC)cc3[C@@H]2C[C@@H]1C[C@H]1NCCc2cc(OC)c(OC)cc21
- viability [1]: 11% (active)
- differential viability (reversal) ([2]; H69AR cells + 2 uM doxorubicin): 10.2% (inactive)
- viability [2, 12]: 13.3%
- viability [2, 13]: 23.5%
- inhibition [3]: -1.69% (inactive)
- inhibition [4]: 2.17% (inactive)

Structure (SMILES): c1ccc(-n2ncc3c(NCc4cccs4)ncnc32)cc1
- viability [1]: 79% (inactive)
- differential viability (reversal) ([2]; H69AR cells + 2 uM doxorubicin): -10.5% (inactive)
- viability [2, 12]: 52.3%
- viability [2, 13]: 41.8%
- inhibition [3]: -7.73% (inactive)
- inhibition [4]: 2.22% (inactive)

Structure (SMILES): Cc1ccc(C2C3CN(C(C)C)CC=C3C(C#N)=C(N)C2(C#N)C#N)cc1 (stereo not drawn)
- viability [1]: 62.9% (inactive)
- inhibition [3]: -6.27% (inactive)
- inhibition [4]: 1.43% (inactive)

Structure (SMILES): COc1cc(-n2nc(C)c3c2OC(N)=C(C#N)C3c2ccccc2)c(Cl)c(Br)c1O (stereo not drawn)
- viability [1]: 50% (inactive)
- differential viability (reversal) ([2]; H69AR cells + 2 uM doxorubicin): 1.54% (inactive)
- viability [2, 12]: 68%
- viability [2, 13]: 69.5%
- inhibition [3]: -6.4% (inactive)
- inhibition [4]: -4.6% (inactive)

Structure (SMILES): O=c1c2cn[nH]c2nc(SCc2ccc3c(c2)OCCO3)n1-c1ccccc1
- viability [1]: 74.4% (inactive)
- differential viability (reversal) ([2]; H69AR cells + 2 uM doxorubicin): -22.2% (inactive)
- viability [2, 12]: 83.9%
- viability [2, 13]: 61.7%
- inhibition [3]: 1.45% (inactive)
- inhibition [4]: -4.44% (inactive)

Structure (SMILES): CC(C)Cn1c(N)c(C(=O)NCCN2CCOCC2)c2nc3ccccc3nc21
- viability [1]: 52.3% (inactive)
- differential viability (reversal) ([2]; H69AR cells + 2 uM doxorubicin): -23.6% (inactive)
- viability [2, 12]: 79.3%
- viability [2, 13]: 55.7%
- inhibition [3]: -5.2% (inactive)
- inhibition [4]: 3.65% (inactive)

Structure (SMILES): O=S(=O)(Cc1ccc(Cl)cc1)Nc1ccc2c(c1)OCO2
- viability [5]: 104% (inactive)
- differential viability (reversal) ([2]; H69AR cells + 2 uM doxorubicin): 17.3% (inactive)
- viability [2, 12]: 86.8%
- viability [2, 13]: 104%
- inhibition [3]: -0.53% (inactive)
- inhibition [4]: 4.29% (inactive)

Structure (SMILES): CC(NCCC(c1ccccc1)c1ccccc1)c1ccccc1 (stereo not drawn)
- viability [1]: 2.03% (active)
- differential viability (reversal) ([2]; H69AR cells + 2 uM doxorubicin): -0.87% (inactive)
- viability [2, 12]: 2.41%
- viability [2, 13]: 1.54%
- inhibition [3]: 3.77% (inactive)
- inhibition [4]: -5.67% (inactive)

Structure (SMILES): CSc1nnc2c3ccccc3n(Cc3ccccc3)c2n1
- viability [5]: 31.6% (active)
- differential viability (reversal) ([2]; H69AR cells + 2 uM doxorubicin): 1.23% (inactive)
- viability [2, 12]: 30.3%
- viability [2, 13]: 31.6%
- inhibition [3]: -2.37% (inactive)
- inhibition [4]: 2.54% (inactive)

Structure (SMILES): OCCNc1ncnc2c1c(-c1ccccc1)c(-c1ccccc1)n2Cc1ccco1
- viability [5]: 72.4% (inactive)
- differential viability (reversal) ([2]; H69AR cells + 2 uM doxorubicin): 23.7% (inactive)
- viability [2, 12]: 48.8%
- viability [2, 13]: 72.4%
- inhibition [3]: -5.66% (inactive)
- inhibition [4]: 15.7% (inactive)

Structure (SMILES): O=c1c2ccccc2nc(-c2cccc(Cl)c2)n1O
- viability [1]: 84.6% (inactive)
- differential viability (reversal) ([2]; H69AR cells + 2 uM doxorubicin): -14.1% (inactive)
- viability [2, 12]: 60.1%
- viability [2, 13]: 45.9%
- inhibition [3]: -3.68% (inactive)
- inhibition [4]: 0.32% (inactive)

Structure (SMILES): CCCn1c(N2CCN(CC(=O)NCc3cccs3)CC2)nc2ccccc21
- viability [1]: 97.6% (inactive)
- differential viability (reversal) ([2]; H69AR cells + 2 uM doxorubicin): -0.505% (inactive)
- viability [2, 12]: 60.4%
- viability [2, 13]: 59.9%
- inhibition [3]: -4.47% (inactive)
- inhibition [4]: 6.03% (inactive)

Structure (SMILES): CN1CCCN(C(c2ccccc2)c2ccc(Cl)cc2)CC1 (stereo not drawn)
- viability [1]: 54.3% (inactive)
- differential viability (reversal) ([2]; H69AR cells + 2 uM doxorubicin): -24.5% (inactive)
- viability [2, 12]: 69.4%
- viability [2, 13]: 44.8%

Structure (SMILES): CC(C)(C)n1nnnc1CN(Cc1ccco1)Cc1cc2cc3c(cc2[nH]c1=O)OCO3
- viability [1]: 78% (inactive)
- differential viability (reversal) ([2]; H69AR cells + 2 uM doxorubicin): -8.75% (inactive)
- viability [2, 12]: 68%
- viability [2, 13]: 59.3%
- inhibition [3]: -8% (inactive)
- inhibition [4]: 0.16% (inactive)

Structure (SMILES): CCCCCCCCNC(C)C(O)c1ccc(SC(C)C)cc1 (stereo not drawn)
- viability [1]: 2.21% (active)
- differential viability (reversal) ([2]; H69AR cells + 2 uM doxorubicin): -0.28% (inactive)
- viability [2, 12]: 1.44%
- viability [2, 13]: 1.16%

Structure (SMILES): CCOC(=O)c1cc2sccc2n1CC(=O)Nc1ccc2c(c1)OCCO2
- viability [1]: 87.4% (inactive)
- differential viability (reversal) ([2]; H69AR cells + 2 uM doxorubicin): 7.47% (inactive)
- viability [2, 12]: 65.2%
- viability [2, 13]: 72.6%
- inhibition [3]: -6.1% (inactive)
- inhibition [4]: 0.95% (inactive)

Structure (SMILES): CCOc1ccccc1C(=O)Nc1ccc2nc(N3CCN(c4ncccn4)CC3)cc(C)c2c1
- growth inhibition [6]: 5.8% (inactive)
- growth inhibition [7]: -4.81% (inactive)
- viability increase [8]: -7.45% (inactive)
- viability [9]: 4.33% (active)
- viability [10]: 2.14% (active)

Structure (SMILES): Cn1c(SCc2ccccc2Cl)nnc1-c1cnccn1
- growth inhibition [6]: -2.59% (inactive)
- growth inhibition [7]: -7.88% (inactive)
- viability increase [8]: -1.15% (inactive)
- viability [9]: 103% (inactive)
- viability [10]: 102% (inactive)
- inhibition [11]: 2.44% (inactive)
